RE007 growth inh: qHTS Assay for Inhibitors of the HIV-1 protein Vpr | AID 651644, 2012 | S. pombe RE007 Vpr strain, BacTiter-Glo ATP luminescence, 24 h | 0.21% of 360,000 active | Potency, µM (series often up to 92.2 µM), inactives show at the highest dose activity change, negative = less growth, actives largely listed as inhibitors; active = well fitted falling curve with a large enough effect; inconclusive = small, poorly fitted or top-dose-only effect; inactive = no such curve, though single readings can be large or run the other way; also: nearly all actives have a fitted effect of over 50% in size
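Fission yeast strain RE007, carrying one chromosomally integrated HIV-1 vpr copy, was seeded at OD 0.01 in PMG+AL medium with 23 nL pinned compound. After 24 h at 30 °C and 99% humidity, viability was read by BacTiter-Glo luminescence.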
FBPA Giardia inh: qHTS Assay for Inhibitors of Fructose-1,6-bisphosphate Aldolase from Giardia Lamblia | purified Giardia FBPA | Potency, µM (top dose mostly 59.6 µM), without a hit: at the top dose activity, negative = inhibition, most hits filed as inhibitors | 0.71% of 290,000 active | AID 2451, 2010; also: nearly all actives have a fitted effect of over 55% in size
Target sequence (A8B2U2 whole entry, looked up): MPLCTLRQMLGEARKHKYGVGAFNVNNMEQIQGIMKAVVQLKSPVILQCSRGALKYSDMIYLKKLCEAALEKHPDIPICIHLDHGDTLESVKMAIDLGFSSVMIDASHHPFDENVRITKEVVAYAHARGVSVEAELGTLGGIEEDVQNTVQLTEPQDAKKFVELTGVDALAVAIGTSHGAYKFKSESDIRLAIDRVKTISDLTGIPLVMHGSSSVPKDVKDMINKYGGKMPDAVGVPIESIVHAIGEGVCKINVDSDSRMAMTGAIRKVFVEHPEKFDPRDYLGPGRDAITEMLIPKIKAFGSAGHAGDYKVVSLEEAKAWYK
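Giardia FBPA (40 nM reagent) was preincubated 10 min at RT with compound (up to 57.5 uM final), then substrate plus GAPDH/TPI/NAD/arsenate coupling system with diaphorase/resazurin was added; resorufin fluorescence (525/598 nm) was read after 20 min.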
Sm TGR inh: qHTS Assay for the Inhibitors of Schistosoma Mansoni Peroxiredoxins. Schistosoma mansoni thioredoxin glutathione reductase (TGR), Q962Y6. purified TGR, DTNB reduction, TNB absorbance 405 nm. Potency, µM (titrated, usually from 114 µM), for the others: at the top dose activity change, negative = inhibition, usual class: inhibitors. 3% of 360,000 active. AID 485364, 2010; also: nearly all actives have a fitted effect of over 60% in size
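Kinetic colorimetric format: TGR-catalysed, NADPH-driven DTNB reduction monitored via TNB absorbance. Enzyme dispensed at 20 nM; compound exposure 15 min at room temperature before reaction start.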
AmpC inh detg: qHTS Inhibitors of AmpC Beta-Lactamase (assay with detergent); AID 485294, 2010; P00811; 0.041% of 370,000 active; Potency, µM (titrated, usually from 114 µM), inactives show at the highest dose activity change, negative = inhibition, usual class: inhibitors; AmpC hydrolysis of nitrocefin, absorbance 480 nm, 0.01% Triton;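 also: 0% = no-compound wells and -100% = no-enzyme wells; nearly all actives have a fitted effect of over 25% in size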
Target sequence (P00811 whole entry, looked up): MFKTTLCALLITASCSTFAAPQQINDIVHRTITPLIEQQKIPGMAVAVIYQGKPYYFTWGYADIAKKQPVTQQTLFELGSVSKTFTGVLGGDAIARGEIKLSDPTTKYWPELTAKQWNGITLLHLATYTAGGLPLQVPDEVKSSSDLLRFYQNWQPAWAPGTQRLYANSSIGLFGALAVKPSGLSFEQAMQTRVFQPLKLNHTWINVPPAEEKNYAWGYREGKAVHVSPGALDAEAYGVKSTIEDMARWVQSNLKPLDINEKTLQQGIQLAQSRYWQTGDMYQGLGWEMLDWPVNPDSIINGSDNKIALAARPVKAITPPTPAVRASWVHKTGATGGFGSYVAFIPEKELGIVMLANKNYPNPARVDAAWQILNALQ
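AmpC (5.3 nM in the dispensed reagent) in 20 mM phosphate pH 7.0 with 0.01% (detergent screen) or 0.0001% Triton X-100 was preincubated with compounds for 15 min at room temperature. Nitrocefin was then added from an 800 uM solution, and hydrolysis was followed at 480 nm.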
AmpC no deterg: qHTS Inhibitors of AmpC Beta-Lactamase (assay without detergent). 0.52% of 330,000 active. P00811. Potency, µM (highest dose often 57.1 µM), for the others: at the highest dose activity change, negative = inhibition, hits mostly inhibitors. AID 485341, 2010. AmpC nitrocefin hydrolysis, absorbance 480 nm, 0.0001% Triton;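 also: plate controls were no compound for no effect and no enzyme for full effect; nearly all actives have a fitted effect of over 20% in size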
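AmpC (5.3 nM in the dispensed reagent) in 20 mM phosphate pH 7.0 with 0.01% (detergent screen) or 0.0001% Triton X-100 was preincubated with compounds for 15 min at room temperature. Nitrocefin was then added from an 800 uM solution, and hydrolysis was followed at 480 nm.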
Starred values were filed as active, the others as inactive; ? = inconclusive; nt = no result given; [ ] = remark or other dose. Compounds with a hit are over-represented: about 3.4% of the library has one in this group of screens. Unless noted, calls follow the shape of the dose curve; as a rule, active = well fitted curve in the direction sought with a large enough effect; inconclusive = small, poorly fitted or top-dose-only effect, or another doubt; inactive = no such curve, though single readings can be large; an effect the other way counts as inactive or inconclusive. Unless noted, % is scaled to controls: 0 for no effect and ±100 for the full control effect; potency is read from the fitted curve at half-maximal effect.

SMILES | RE007 growth inh | FBPA Giardia inh | Sm TGR inh | AmpC inh detg | AmpC no deterg
Cc1nnsc1S(=O)c1ccc(F)cc1 (stereo not given) | -4.2% | 14.7% | 5.0% | -2.3% | -8.7%
Cc1ccc(NC(=O)c2sc3nc(CCl)[nH]c(=O)c3c2C)c(C)c1 | 6.5% | -9.8% | 20µM* | 4.8% | -7.0%
COc1cccc(/C=C2\CCC(C3CCCC3)C2=O)c1 (stereo not given) | 0.3% | 8.6% | 39.8µM* | -1.9% | -30.4%
COc1ccc(OC)c(S(=O)(=O)ON2C(=O)c3ccccc3C2=O)c1 | 15.6% | -4.2% | 0.631µM* | 39.8µM* | ?
Cc1ccc2ccc(C(Nc3ccccc3)c3ccc(C(C)C)cc3)c(O)c2n1 (stereo not given) | 22.3% | nt | nt | nt | nt
CCc1ccc(-c2nc(CS(=O)CC(=O)NCc3ccco3)c(C)o2)cc1 (stereo not given) | 4.7% | -0.7% | 39.8µM* | -12.8% | 34.9%
N#Cc1ccc(OCC(O)CN2CCN(C(c3ccccc3)c3ccccc3)CC2)cc1 (stereo not given) | 4.4% | 6.6% | 5.1% | 1.0% | 41.3%
CNS(=O)(=O)c1ccc(NC(=O)c2cnn3c(C(F)F)cc(-c4ccccc4)nc23)cc1 | 0.6% | 0.0% | 1.8% | 0.8% | -15.7%
O=C1CCCC(=NNC(=O)c2cc3ccccc3cc2O)C1 | -0.3% | nt | nt | nt | 31.6µM*
CCCCn1c(N)c(N(CC(C)C)C(=O)c2cc(-c3ccco3)nc3ccccc23)c(=O)[nH]c1=O | 8.7% | nt | 22.4µM* | -21.3% | -29.3%
CCOC(=O)C1CCCN(C(=O)CCCn2nc(C)n3c(cc4sccc43)c2=O)C1 (stereo not given) | 1.6% | 3.9% | 6.0% | -14.4% | 34.9%
COc1ccc(-c2nc(CS(=O)CC(=O)NC3CCCCC3)c(C)o2)cc1 (stereo not given) | 1.7% | nt | ? | -1.2% | 64.4%
Cn1cnc([N+](=O)[O-])c1Oc1ccc2ccccc2c1 | -10.8% | -22.5% | 14.1µM* | -0.5% | -5.5%
Nc1ccccc1SC1CC(=O)N(c2ccc(Cl)c(Cl)c2)C1=O (stereo not given) | nt | -2.1% | 4.9% | 1.4% | -51.0%
Cc1ccc2c(C(=O)CN3CC(C)CC(C)C3)c(C)[nH]c2c1 (stereo not given) | nt | 1.2% | 14.1µM* | 0.1% | -16.5%
COc1ccc(C(C)=O)cc1COC(=O)c1ccc(C)c(S(=O)(=O)N2CCOCC2)c1 | 0.9% | nt | 3.55µM* | -1.8% | 145.5%
COc1ccc(C(=O)COC(=O)c2ccc3c(c2)NC(=O)CS3)c(OC)c1 | -7.6% | nt | -8.4% | -4.8% | -46.4%
CCOC(=O)c1ccc(-c2ccc(CO)o2)cc1 | -22.8% | 8.1% | 35.5µM* | ? | -34.5%
Cc1ccccc1S(=O)(=O)NC1OC(=O)C(Oc2ccccc2)=C1Br (stereo not given) | -23.2% | -6.6% | 8.91µM* | 6.8% | -13.9%
COc1ccc(C2OC34CCCCC3C(C#N)(C#N)C2(C#N)C(=N)O4)cc1 (stereo not given) | 2.9% | -27.0% | 39.8µM* | -9.5% | -44.6%
CC(C)(C)C(=O)CSc1nnc(-c2cccs2)n1CC1CCCO1 (stereo not given) | 12.2% | -0.6% | -11.0% | -0.4% | 6.5%
OC(C#CCCN1CCCCC1)(c1ccccc1)c1ccccc1 | -12.6% | 5.6% | -17.6% | 2.2% | -0.4%
Cc1cc(NC(=O)c2ccc(S(=O)(=O)N3CCc4ccccc43)cc2)no1 | 6.5% | 1.3% | 8.1% | 7.4% | -52.7%
CC(C)(C)c1ccc(OCCC(=O)OCC(=O)N2c3ccccc3NC(=O)C2(C)C)cc1 | -15.7% | nt | 12.1% | -12.2% | -0.1%
O=C(Nc1ccc2oc(=O)ccc2c1)c1ccc(-c2ccccc2[N+](=O)[O-])o1 | 6.4% | -14.0% | ? | 2.2% | -19.0%
SMILES | RE007 growth inh | FBPA Giardia inh | Sm TGR inh | AmpC inh detg | AmpC no deterg
Cn1nnnc1SCC(=O)c1cccs1 | -15.1% | 0.1% | 39.8µM* | 0.6% | -21.0%
CCN1CCN(Cc2c(O)ccc3c2O/C(=C\C=C\c2ccccc2OC)C3=O)CC1 | -24.3% | -18.2% | ? | -11.3% | 111.9%
COc1ccc(OCCN(C)Cc2c(O)ccc3ccccc23)cc1 | -12.3% | -3.3% | 1.12µM* | -0.1% | -35.5%
COc1ccc(C=C2C(=O)N(C)C(=O)N(C)C2=O)cc1CSc1ccccn1 | -5.7% | -8.2% | ? | 3.5% | -30.0%
COC(=O)c1ccc(NC(=O)c2nc(S(=O)(=O)Cc3cccc(C)c3)ncc2Cl)cc1 | 9.1% | -4.6% | 6.31µM* | -19.0% | -31.0%
O=C(/C=C/c1cccc(Cl)c1)c1ccc([N+](=O)[O-])o1 | 11.2µM* | nt | 0.708µM* | ? | -28.8%
Cc1cc2c(=O)n(CC(=O)N3CCN(c4ccc(F)cc4)CC3)cnc2s1 | 21.6% | 7.5% | -3.3% | 0.2% | -19.8%
C#CCNC(=O)C1=C[C@H](c2ccccc2)C[C@H](OCCCCO)O1 | 1.3% | ? | 14.1µM* | 7.9% | 20.4%
COC(=O)Cc1ccc2c3ccccc3n(C)c2c1 | -12.1% | -0.6% | -13.1% | -9.1% | 3.0%
COc1cc(/C=C2/C(=O)NC(=O)N(c3ccccc3)C2=O)ccc1O | 6.7% | -0.4% | ? | -6.8% | -40.1%
COc1ccc(/C=C2/C(=O)NC(=O)N(C3CCCCC3)C2=O)cc1CSc1ccccn1 | nt | -9.4% | 35.5µM* | ? | -28.3%
Oc1ccc(C2CNCCc3c2cc(O)c(O)c3Cl)cc1 (stereo not given) | 5.8%[18.4 µM] | -10.6% | -7.0% | -18.4% | -12.9%
O=C1CSC(=S)N1N=Cc1cccc(OCc2ccccc2)c1 | -14.6% | nt | nt | nt | nt
C/C(=N\NC(=O)c1cccs1)c1c(O)cc(C)oc1=O | -3.8% | nt | -9.3% | -2.9% | -22.9%
CCN(C(=O)COC(=O)/C=C/c1ccc(C)o1)c1c(N)n(Cc2ccccc2)c(=O)[nH]c1=O | -7.8% | nt | 17.8µM* | ? | -0.7%
Cn1nc([N+](=O)[O-])c(C(C#N)c2ccccn2)c(Cl)c1=O (stereo not given) | 4.4% | ? | 4.47µM* | ? | -29.5%
COC(=O)CC1C(=O)NCCN1C(=O)c1sc2ccccc2c1Cl (stereo not given) | 0.9% | 1.8% | 5.8% | 5.9% | -3.7%
CCOc1ccc(NC(=O)/C=C\C(=O)N(c2ccc(C(C)C)cc2)C(C(=O)NCc2ccco2)c2ccc(F)cc2)cc1 (stereo not given) | nt | nt | 56.2µM* | 9.6% | nt
CCn1ncc(/C=C/C(=O)c2ccccc2)c1C | ? | -3.0% | -1.2% | 9.4% | 0.0%
CCCCn1c(N)c(-c2nc3ccccc3o2)c2c([N+](=O)[O-])nn(CC)c(=O)c21 | -2.4% | -0.2% | -1.7% | -14.7% | -28.0%
CCC(COC(C)=O)Nc1nc2c([nH]1)c(=O)n(C)c(=O)n2C (stereo not given) | 4.1% | -0.1% | -6.8% | -5.2% | -12.8%
CCCC(=O)N1c2ccccc2[C@@H](N(C(C)=O)c2ccccc2)C[C@H]1C | 2.9% | 4.2% | 0.0% | -12.4% | 41.3%

Screening results (PubChem BioAssay)
